Assay outcomes as filed in PubChem BioAssay.
Most compounds without a hit are left out; they make up all but 11% or so of the library.
MCF10A rerep: inducers of DNA re-replication in MCF 10A breast cells. MCF 10A DNA re-replication, Hoechst nuclear intensity, 48 h. Potency, µM (highest dose often 46.1 µM), inactives show at the top dose activity, positive = re-replication, hits mostly activators. actives 2.9% (n = 350,000). AID 624296; note: potency is the fitted concentration of half-maximal effect; % of control where 0% means no effect; nearly all actives have a fitted effect of over 50% in size
RORgamma inh: blocks mouse ROR gamma transcriptional activity; P51450; Drosophila S2 Gal4-RORgamma UAS-luciferase reporter, 20 h; Potency, µM (doses to about 53.6 µM), for the others: top-dose activity change, negative = inhibition, actives largely listed as inhibitors; actives 5.4% (n = 310,000); note: potency is the fitted concentration of half-maximal effect; % is set by controls: 0 for no effect and ±100 for the full control effect; nearly all actives have a fitted effect of over 60% in size
Target sequence (P51450 whole entry, looked up, the tested form may be a part): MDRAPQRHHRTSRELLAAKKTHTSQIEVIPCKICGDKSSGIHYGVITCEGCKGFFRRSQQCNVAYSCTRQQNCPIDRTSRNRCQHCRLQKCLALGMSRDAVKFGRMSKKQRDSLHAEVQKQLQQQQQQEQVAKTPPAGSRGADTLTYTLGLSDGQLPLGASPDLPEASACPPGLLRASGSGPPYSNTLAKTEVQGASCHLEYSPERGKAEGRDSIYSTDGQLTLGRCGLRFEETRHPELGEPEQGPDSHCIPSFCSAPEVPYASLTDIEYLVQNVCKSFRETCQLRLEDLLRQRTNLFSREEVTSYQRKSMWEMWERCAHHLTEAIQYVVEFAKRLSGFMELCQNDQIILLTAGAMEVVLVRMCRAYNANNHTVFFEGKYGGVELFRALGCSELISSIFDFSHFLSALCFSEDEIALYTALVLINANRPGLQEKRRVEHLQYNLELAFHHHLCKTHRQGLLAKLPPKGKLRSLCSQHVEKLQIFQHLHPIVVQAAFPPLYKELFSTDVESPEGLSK
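Drosophila Schneider cells stably carrying a metallothionein-driven Gal4 DBD–ROR gamma fusion and a UAS-Photinus luciferase reporter were exposed to compound for 1 hr, then induced with copper sulfate (700 uM final) for 20 hr at ambient temperature before luminescence reading.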
Gal4-VP16 FLuc: counter-screen for ROR gamma inhibitors: Gal4-VP16 reporter; Potency, µM (doses to about 53.6 µM), for the others: at the highest dose activity, negative = inhibition, most hits filed as inhibitors; AID 2546; Drosophila S2 Gal4-VP16 UAS-luciferase, luminescence, 20 h; actives 3.5% (n = 310,000);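 note: Gal4-VP16 expression switched on by copper sulfate through the metallothionein promoter; potency is the fitted concentration of half-maximal effect; % is set by controls: 0 for no effect and ±100 for the full control effect; nearly all actives have a fitted effect of over 50% in size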
IL1B secr inh: inhibitors of inflammasome signaling (IL-1 beta secretion) | THP-1 LPS/ATP IL-1B secretion, AlphaLISA, 16 h; active compounds read low | activity change, % at 57.5 µM | actives 4.7% (n = 360,000) | AID 743279; in the data active = activity change below about -50%; inconclusive = mostly about -30% to -49%; note: % is set by controls: 0 for no effect and ±100 for the full control effect
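Secreted IL-1B measured by AlphaLISA bead assay after 16 h compound exposure of THP-1 cells; compounds (final up to 57.5 uM) added 1 h before LPS (250 ng/mL) and ATP (1.25 mM) stimulation; lower signal means less secretion.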
SW480 rerep: DNA re-replication induction in SW480 cells; SW480 DNA re-replication, Hoechst DNA content imaging, 48 h; Potency, µM (titrated, usually from 46.1 µM), without a hit: at the highest dose re-replication activation, most hits filed as activators; AID 624297; actives 1.8% (n = 340,000); note: potency is the fitted concentration of half-maximal effect; % of control where 0% means no effect; nearly all actives have a fitted effect of over 55% in size
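Quantitative HTS format with DMSO vehicle controls; 48 hr drug incubation at 37 C, then 40 min Hoechst staining and scanning imager measurement at 405 nm excitation.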
An asterisk follows results filed as active; ? = inconclusive; . = no result given; [ ] = remark or other dose. Unless noted, calls come from the whole dose curve; as a rule, active = well fitted curve in the direction sought with a large enough effect; inconclusive = small, poorly fitted or top-dose-only effect, or another doubt; inactive = no such curve, though single readings can be large; an effect the other way counts as inactive or inconclusive.

SMILES	MCF10A rerep	RORgamma inh	Gal4-VP16 FLuc	IL1B secr inh	SW480 rerep
CCOc1cccc2sc(N(CCN(C)C)C(=O)c3cc4ccccc4cc3OC)nc12	22%	0%	-30%	-58*	81%
Cc1ccc(N)cc1O	?	-4%	14%	55	12%
COc1ccc(Br)cc1CNc1ccc(O)cc1	?	8.9µM*	?	-95*	?
CC[C@H](C)[C@H](NC(=O)[C@H](CC(C)C)NC(=O)[C@H](CC(N)=O)NC(=O)[C@@H](NC(=O)[C@@H](N)Cc1ccc(O)cc1)[C@@H](C)CC)C(=O)N[C@@H](Cc1ccc(O)cc1)C(=O)N[C@@H](CCCN=C(N)N)C(=O)N[C@@H](CC(C)C)C(=O)N[C@@H](CCCN=C(N)N)C(=O)N[C@@H](Cc1ccc(O)cc1)C(N)=O	.	-4%	1%	.	.
Cc1cccc(OCCCCNCc2ccccc2)c1	-4%	-30%	-1%[10 µM]	-72*	1%
Cc1ccc(C(=O)COC(=O)c2ccc(O)cc2)cc1	-14%	?	11µM*	-12	8%
Cc1cc2ncc(-c3ccc(Cl)cc3)cn2n1	7%	4%	-4%	-2	-4%
CC(=O)CSc1ccc(-c2nc3cc(C)c(C)cc3[nH]2)cn1	-1%[9.22 µM]	-8%	1%	-82*	12%
CC1ON=C(c2ccccn2)N(Cc2ccc(S(C)(=O)=O)cc2)C1=O (stereo unspecified)	.	.	.	19	.
COc1ccc(C(=O)C(C)OC(=O)C2CC3CCCC(C2)C3=O)cc1 (stereo unspecified)	.	.	.	-4	.
Cc1cc(C)nc(/N=C2/NC(=O)CS2)n1	21%	4%	-1%	25	-1%
COC(=O)CC1=COC(O)C2C(CO)=CC[C@@H]12 (stereo partly specified)	.	4%[10 µM]	-9%[10 µM]	.	.
O=C(COc1ccc(Cl)cc1)NCc1ccccc1	1%	29%	11%	-12	8%
CC(C)CCNC(=O)COc1cccc2c1OC(C)(C)C2	5%	14%	2%	-55*	12%
CCOCCCN(C(=O)c1snc(C(N)=O)c1N)C(C(=O)NC1CCCC1)c1ccc(F)cc1 (stereo unspecified)	-8%	3%	12%	1	14%
Cc1ccc(S(=O)(=O)N2CCN(CCOc3cccc(C)c3)CC2)cc1	-5%	.	.	-21	9%
O=C1NC(CCc2ccccc2)C(=O)N1CCOc1ccccc1 (stereo unspecified)	6.5µM*	?	14%	13	-41%
CC(C)c1ccc(NC(=O)c2ccc(NS(C)(=O)=O)cc2)cc1	9.2µM*	?	2%	-10	5%
CCOC(=O)c1c(C)[nH]c(C2=NNC(=Nc3ccccc3)SC2)c1C	?	?	11µM*	-67*	72%
CCCC[C@@H]1CNC(=S)N1CCc1cccc(F)c1	1%	1.4µM*	4µM*	-12	4%
CCOC(=O)N1CCc2cc(OC)c(OC)c3c2c1cc1cc(OC)c(OC)cc13	15µM*	.	.	3	18µM*
Cc1cccc(NC(=O)C(=O)NCc2ccccn2)c1	11%	-12%	2%	-24	18%
BrC(=C\c1ccccc1)/C=N/Nc1nc(N2CCOCC2)nc(N2CCOCC2)n1	?	-24%	?	-129*	-14%
C[C@@H]1CCCCO[C@H](CN(C)S(=O)(=O)c2cn(C)cn2)[C@@H](C)CN([C@H](C)CO)C(=O)c2cc(NC(=O)c3ccncc3)ccc2O1	.	.	.	-13	.
CC(=O)c1ccc(NC(=O)c2ccc([N+](=O)[O-])o2)cc1	4.6µM*	6.3µM*	13µM*	-98*	20%
SMILES	MCF10A rerep	RORgamma inh	Gal4-VP16 FLuc	IL1B secr inh	SW480 rerep
O=C(N/C(=C\c1ccc([N+](=O)[O-])cc1)C(=O)N1CCCCC1)c1ccccc1	-7%	-5%	-3%[10 µM]	13	-25%
O=c1c(Cl)c(N2CCCCC2)cnn1-c1nc2ccccc2[nH]1	?	0.89µM*	1.3µM*	-15	-2%
O=C(CN1C(=O)NC(CCc2ccccc2)C1=O)Nc1cccc(Br)c1 (stereo unspecified)	19%	.	.	-28	-21%
COc1ccc(N(Cc2ccccc2)C(=O)CSc2nnc(Cn3nnc4ccccc43)o2)cc1	?	1%	-4%	-2	?
Nc1nc2ncc(-c3ccsc3)c(N)n2n1	8%	30%	2%	22	3.7µM*
CCOc1cc(NC(=S)NCC(C)C)c(OCC)cc1NC(=O)c1cccs1	?	4µM*	8.9µM*	-1	1%
O=C(O)c1ccc(S(=O)(=O)c2ccc3c(c2)C(=O)N(NC(=O)c2ccc(O)cc2)C3=O)cc1	1%	6.3µM*	10µM*	17	-3%
C/C1=C2N=C(/C=C3N=C(/C(C)=C4\[N-]C(C)(C5N=C1C(C)(CCC(=O)NCC(C)OP(=O)([O-])O[C@H]1C(O)C(n6cnc7cc(C)c(C)cc76)O[C@@H]1CO)C5CC(N)=O)C(C)(CC(N)=O)C4CCC(N)=O)C(C)(CC(N)=O)C\3CCC(N)=O)C(C)(C)C/2CCC(N)=O.[CH2-]C1OC(n2cnc3c(N)ncnc32)C(O)C1O.[Co] (stereo partly specified)	1%	-12%	-18%	.	.
O=C(CCc1ccccc1)Nc1nncs1	1%	0%	2%	-8	-10%
CCOC(=O)c1cc(-c2ccccc2)sc1NC(=O)C(C)Sc1nnc(C)s1 (stereo unspecified)	?	?	-4%	-77*	1%
CCN(CC)CCN(C(=O)c1ccc(C(=O)c2ccccc2)cc1)c1nc2ccc(OC)cc2s1	1%	22%	-15%	?	4%
Nc1ccccc1C(=O)CC(N)C(=O)O (stereo unspecified)	.	13µM*	28µM*	.	.
CC(=O)c1ccc(Nc2ccc(-c3ccccc3C)nn2)cc1	26µM*	0%	-2%	-19	24%
CSc1ncc(C(=O)Nc2cccc(C)c2C)c(C)n1	-2%	0%	7%	?	0%
COc1ccc(Cl)cc1NC(=O)CN(C)C(=O)c1cc2c(s1)CCCC2	?	.	.	?	18µM*
O=S(=O)(Nc1ccc2nc(-c3ccc(Br)o3)[nH]c2c1)c1ccccc1	.	?	1%	.	.
CN1CCN(NC(=O)CN2C(=O)/C(=C/c3ccccc3F)SC2=S)CC1	.	0.22µM*	5%	.	.
CCOc1ncccc1C(=O)N1CCCSC1=Nc1ccc(C(C)=O)cc1	0.92µM*	1%	0%	3	8%
N#C/C(=C\c1ccc([N+](=O)[O-])cc1)C(=O)Nc1ccccc1O	9%	?	?	-2	-1%
COc1ccc(NC(=O)CN2C(=O)C(c3ccccc3)=NC23CCCCCC3)cc1	3%	?	1%	-56*	2%
O=C(CC1C(=O)NCCN1C(=O)c1ccc(Cl)cc1)Nc1ccc(F)cc1 (stereo unspecified)	?	-19%	6%	-3	3%
O=C(CS(=O)(=O)c1ccccc1)Nc1ncc([N+](=O)[O-])s1	-2%	-3%	3%	24	0%
CCOC(=O)[C@]12CCCC=C1N(Cc1cccc3ccccc13)C(=O)[C@H](CC(=O)NCc1cccs1)C2	.	.	.	-24	.
COC(=O)c1ccc(COC(=O)[C@@H]2CC(O)CN2S(=O)(=O)c2ccccc2[N+](=O)[O-])cc1 (stereo partly specified)	0%	.	.	-97*	-4%
C/C=C1/NN(CCCN2CCN(c3cccc(Cl)c3)CC2)C(=O)N1CCOc1ccccc1	?	21%	-4%	.	2%
c1ccc(Oc2ccc(-c3ccnc4nc(N5CCOCC5)nn34)cc2)cc1	18µM*	?	-3%[10 µM]	-68*	16µM*
